The source of these data is PubChem BioAssay (NCATS).

Molecules are shown by their SMILES. Records with an inconclusive call do not appear. Where a call stands in place of a potency, no number is given. The source made the active and inactive calls. Calls come from the whole dose curve; as a rule, active = well fitted cell-killing curve with a large enough effect; inconclusive = small, poorly fitted or top-dose-only effect, or effect the other way; inactive = no such curve, though single readings can be large or run the other way.

The assay is described as follows: qHTS assay to identify small molecule inhibitors of chordoma cells - UCH-1 (AID 1259355). Note: nearly all actives have a fitted effect of over 55% in size. The settings on record: UCH-1 chordoma viability, CellTiter-Glo, 48 h, combination, with auranofin plus four topoisomerase inhibitors; series mostly up to 46.1 µM. From the text:
NIH Chemical Genomics Center [NCGC]
Chordoma is a rare and slow growing tumor that can occur anywhere along the spine, from the base of the skull to the tailbone. Current treatment options for chordoma is surgery and radiation therapy for those who are not candidates for surgery. But chordomas tend to return in the same location or surrounding areas of the original tumor after surgery and/or radiation. Chemotherapy can slow down the progression of the tumor. As chordoma is slow growing, the general cytotoxic agents that kill fast growing cells are ineffective, and some patients have been reported to respond to molecularly targeted drugs.
NCATS Pharmaceutical Collection (NPC) containing approximately 3000 clinically approved and investigational drugs were used to screen at 15 concentrations in a chordoma cell lines, UCH-1, to identify small molecule compounds that can inhibit chordoma cell growth.
NCGC Assay Protocol Summary:
Human chordoma cell line UCH-1 was dispensed at 800 per well in 4uL of culture medium into white solid bottom 1536-well plates (Corning Life Sciences, Corning, NY) using a Multidrop Combi (Thermo Scientific, Waltham, MA) dispenser. The assay plates were incubated at 37 C and 5% CO2 for an overnight, and then 23nL of compounds dissolved in DMSO and positive control were transferred using a Pintool station (Wako, San Diego, CA). Compound treatment was followed by the addition of 1uL of the combination compounds (1uM Auranofin, 500nM each of Camptothecin, Doxorubicin, Rubitecan, and Topotecan) and assay medium to each well of the assay plates using Flying Reagent Dispenser (FRD, Aurora Discovery, San Diego, CA). The assay plates were incubated at 37 C and 5% CO2 for 48hr. Then 5uL of CellTiter-Glo reagent (Promega Corporation, Madison, WI) was added to each well of the assay plates using FRD. After 30min incubation at room temperature, the luminescence signal was quantified using a ViewLux plate reader (PerkinElmer, Shelton, CT).
With `O=C(O)[C@H](O)c1ccccc1`, the Potency result was “inactive”. With `NCCNCCNCCNCCN` the entry was “inactive”; with `Cc1cc2nc3c(=O)[nH]c(=O)nc-3n(C[C@H](O)[C@H](O)[C@H](O)CO)c2cc1C`, “inactive”. With `c1ccc2c(CC3=NCCN3)cccc2c1` the entry was “inactive”; with `O=c1[nH]cnc2c1ncn2[C@@H]1O[C@H](CO)[C@@H](O)[C@H]1O`, “inactive”; with `CCCCc1ncc(/C=C(\Cc2cccs2)C(=O)O)n1Cc1ccc(C(=O)O)cc1`, “inactive”. With `COCCOC(=O)C1=C(C)NC(C)=C(C(=O)OC/C=C/c2ccccc2)C1c1cccc([N+](=O)[O-])c1` (stereo not given) the entry was “inactive”; with `NC(=O)NC(=O)Cc1ccccc1`, “inactive”. Turning to `O=C1O[C@H]([C@@H](O)CO)C(O)=C1O`, the Potency entry is “inactive”. Then `CCCCOc1cc(C(=O)OCCN(CC)CC)ccc1N`, with “inactive”; and `O=c1cc[nH]c(=S)[nH]1`, with “inactive”; and `C[C@]12CC[C@@H]3c4ccc(O)cc4CC[C@H]3[C@@H]1CC[C@@H]2OC(=O)CCC1CCCC1`, with “inactive”. With `Cn1c(=O)c2c(ncn2CC2OCCO2)n(C)c1=O` the entry was “inactive”. Then `O=c1cc[nH]c(=O)[nH]1`, with “inactive”. As to `CC(C)(C)C(=O)NCCCC(=O)O`, the Potency entry is “inactive”. With `C=CCn1c(=O)n([C@@H]2O[C@H](CO)[C@@H](O)[C@H]2O)c2nc(N)[nH]c(=O)c21` the entry was “inactive”.

As to `Oc1cccc(O)c1`, the Potency result is “inactive”. Then `O=c1[nH]c(=O)c2[nH]c(=O)[nH]c2[nH]1`, with “inactive”; and `COC(=O)C1=C(C)NC(C)=C(C(=O)OC)C1c1ccccc1[N+](=O)[O-]`, with “inactive”. Then `CNC(=O)Oc1ccc2c(c1)[C@]1(C)CCN(C)[C@@H]1N2C`, with “inactive”; and `CCN(CC)CCCC(C)Nc1c2ccc(Cl)cc2nc2ccc(OC)cc12` (stereo not given), with “inactive”.

With `Cc1ncc([N+](=O)[O-])n1CC(O)CCl` (stereo not given), the Potency result is “inactive”.

For `NCCNCCNCCN`, the Potency result is “inactive”.

On to `O=C1O[C@H](CO)[C@@H](O)[C@H](O)[C@H]1O`, for which the Potency entry is “inactive”. Then `Cc1cc2c(cc1S(N)(=O)=O)S(=O)(=O)CCC2`, with “inactive”; and `[O-][n+]1cccc(CO)c1`, with “inactive”; and `CCCCCCCCCCCCCCCCCCOCC(O)CO` (stereo not given), with “inactive”. `Oc1ccc(C(O)CNCCCCCCNCC(O)c2ccc(O)c(O)c2)cc1O` (stereo not given): the Potency result is “inactive”. For `O=C1OC(OC(=O)c2cccnc2Nc2cccc(C(F)(F)F)c2)c2ccccc21` (stereo not given), the Potency entry is “inactive”.

Consider `O=C(O)CC(O)C(=O)O` (stereo not given), for which the Potency entry was “inactive”. Then `O=C(CCCN1CCN(c2ccccn2)CC1)c1ccc(F)cc1`, with “inactive”. Then `Cc1cccc(Nc2cc(Cl)nc(SCC(=O)O)n2)c1C`, with “inactive”.

In the case of `CN(C)CCN(Cc1ccccc1)c1ccccn1`, the Potency entry is “inactive”. With `CC(C)(C)NCC(O)COc1ccc(NC(=O)NC2CCCCC2)cc1` (stereo not given) the entry was “inactive”; with `COc1cc(C)c(Cc2cnc(N)nc2N)cc1OC`, “inactive”.

For `O=c1cc(CO)occ1O`, the Potency result is “inactive”. With `O=C(O)c1ccccc1O` the entry was “inactive”; with `CCN(CC)CCSC(=O)C(c1ccccc1)c1ccccc1`, “inactive”; with `CC1(C)OC(=O)NC1=O`, “inactive”. Then `CCOC(=O)[C@H](CCc1ccccc1)N[C@@H](C)C(=O)N1C(=O)N(C)C[C@H]1C(=O)O`, with “inactive”.
